Structures are written as SMILES. Records with an inconclusive call do not appear. A call without a number means that no potency is given here. Activity calls are given as the source filed them. The call rests on the fitted dose curve; in most records, active means well fitted curve in the direction sought with a large enough effect; inconclusive means small, poorly fitted or top-dose-only effect, or another doubt; inactive means no such curve, though single readings can be large; an effect the other way counts as inactive or inconclusive.

Chain of Cytochrome P450 3A4 (Homo sapiens) (P08684 whole entry, looked up): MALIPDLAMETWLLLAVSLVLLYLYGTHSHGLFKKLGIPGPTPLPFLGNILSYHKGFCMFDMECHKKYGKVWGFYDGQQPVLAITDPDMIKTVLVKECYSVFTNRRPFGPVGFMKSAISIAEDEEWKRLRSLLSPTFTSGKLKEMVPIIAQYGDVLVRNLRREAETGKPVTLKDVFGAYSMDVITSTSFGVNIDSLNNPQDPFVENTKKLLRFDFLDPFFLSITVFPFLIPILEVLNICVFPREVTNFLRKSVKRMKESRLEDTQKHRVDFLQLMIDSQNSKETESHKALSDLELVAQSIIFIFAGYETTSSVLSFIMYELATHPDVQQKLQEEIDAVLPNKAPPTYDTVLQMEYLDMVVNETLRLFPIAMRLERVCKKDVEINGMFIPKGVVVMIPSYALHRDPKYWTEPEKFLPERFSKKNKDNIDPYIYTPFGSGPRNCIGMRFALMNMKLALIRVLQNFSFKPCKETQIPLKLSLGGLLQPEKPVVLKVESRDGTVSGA
Chain of Cytochrome P450 2D6 (Homo sapiens) (P10635 whole entry, looked up): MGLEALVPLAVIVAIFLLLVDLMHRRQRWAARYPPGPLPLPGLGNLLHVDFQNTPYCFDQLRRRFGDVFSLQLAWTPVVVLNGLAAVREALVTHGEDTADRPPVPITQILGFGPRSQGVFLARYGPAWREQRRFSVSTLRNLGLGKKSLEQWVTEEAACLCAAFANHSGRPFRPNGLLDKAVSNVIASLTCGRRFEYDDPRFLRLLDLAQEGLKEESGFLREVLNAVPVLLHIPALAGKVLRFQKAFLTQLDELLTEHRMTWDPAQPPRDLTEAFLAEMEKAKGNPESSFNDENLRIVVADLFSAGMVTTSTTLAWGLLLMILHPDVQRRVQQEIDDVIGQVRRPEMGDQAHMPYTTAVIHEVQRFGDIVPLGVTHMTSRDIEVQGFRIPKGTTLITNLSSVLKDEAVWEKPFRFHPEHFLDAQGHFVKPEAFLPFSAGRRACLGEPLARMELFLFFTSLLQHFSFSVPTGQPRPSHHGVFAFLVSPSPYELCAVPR

The target in one experiment is Cytochrome P450 3A4 (Homo sapiens) (UniProt P08684). As to the kind of experiment: qHTS Assay for Inhibitors and Substrates of Cytochrome P450 3A4 (AID 884). Further: nearly all actives have a fitted effect of over 50% in size. Particulars: recombinant CYP3A4, Luciferin-PPXE luminescence; series mostly up to 57.1 µM. A digest of the protocol:
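Luminescent readout of luciferin produced by CYP3A4 (20 nM) dealkylation of Luciferin-PPXE, 25 uM (its KM). NADPH-driven reaction ran 60 min at RT after 10 min compound preincubation; data scaled to 57 uM ketoconazole as 100% inhibition.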
(In general: Quantitative high-throughput screening tests each substance at several concentrations.)
As to `O=C(O)P(=O)(O)O`, the Potency result was “inactive”.

Regarding `COc1ccc(CN(CCN(C)C)c2ncccn2)cc1`, the Potency result was “inactive”.

Consider `CC(=O)NO`, for which the Potency result is “inactive”.

`COc1ccc(-c2cc(C(F)F)nn2-c2ccc(S(N)(=O)=O)cc2)cc1F`: the Potency entry was “inactive”.

With `CCN(CC)CCOc1ccc2c(c1)C(=O)c1cc(OCCN(CC)CC)ccc1-2`, the Potency result was “inactive”.

As to `COP(=O)(OC)OC(c1ccc(Cl)cc1)P(=O)(OC)OC` (stereo not drawn), the Potency entry is “inactive”.

Turning to `Cc1cc(C)cc(OCC2CNC(=O)O2)c1` (stereo not drawn), the Potency entry is “inactive”.

Turning to `CC(=O)NCCCCCC(=O)O`, the Potency result was “inactive”.

Regarding `C[N+]12CCC(CC1)C(OC(=O)C(O)(c1ccccc1)c1ccccc1)C2` (stereo not drawn), the Potency result was “inactive”.

Turning to `O=C1C(O)=C(O)C(=O)C(O)=C1O`, the Potency result is “inactive”.

Regarding `CC(C(=O)O)c1cccc(Oc2ccccc2)c1` (stereo not drawn), the Potency result is “inactive”.

Regarding `CCCCCN=C(N)N/N=C/c1c[nH]c2ccc(OC)cc12`, the Potency result is “inactive”.

In the case of `Cc1ncc(CO)c(C=O)c1O`, the Potency result was “inactive”.

On to `O=C(O)CCNC(=O)c1ccccc1`, for which the Potency entry was “inactive”.

Consider `C[C@H]1[C@H]2CC[C@H]3[C@@H]4CC=C5C[C@@H](N(C)C)CC[C@]5(C)[C@H]4CC[C@]23CN1C`, for which the Potency entry was “inactive”.

For the molecule `Nc1ccc(C(=O)NCC(=O)O)cc1`, the Potency result is “inactive”.

With `CN(C)CCOC(c1ccc(Cl)cc1)c1ccccn1` (stereo not drawn), the Potency entry is “inactive”.

In the case of `CCCc1ncc(C[n+]2ccccc2C)c(N)n1`, the Potency entry is “inactive”.

In the case of `O=c1[nH]c(=O)n([C@H]2C[C@H](O)[C@@H](CO)O2)cc1F`, the Potency entry is “inactive”.

In the case of `CCCCC(CC)CN1CN(CC(CC)CCCC)CC(C)(N)C1` (stereo not drawn), the Potency entry was “inactive”.

Regarding `CNCCc1ccccn1`, the Potency result was “inactive”.

A further experiment has the same target. The experiment in a line: qHTS Assay for Activators of Cytochrome P450 3A4 (AID 885). Further: nearly all actives have a fitted effect of over 65% in size. The settings on record: recombinant CYP3A4, Luciferin-PPXE luminescence, 60 min; series mostly up to 57.1 µM. A digest of the protocol: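 Using 20nM recombinant human CYP3A4 in potassium phosphate (200mM), substrate Luciferin-PPXE at 25uM, luminescent luciferin detection followed a 60-min RT NADPH reaction; data scaled to 57 uM ketoconazole.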
As for `Cc1cc(-c2ccccc2)nnc1NCCN1CCOCC1`, the result was inactive.

In the case of `CC[C@H](c1ccc(O)cc1)[C@@H](CC)c1ccc(O)cc1`, the outcome was inactive.

In the case of `Cc1c(-c2ccccc2)oc2c(C(=O)OCCN3CCCCC3)cccc2c1=O`, the result was inactive.

For the molecule `CCN(CC)CCNc1ccc(CO)c2sc3ccccc3c(=O)c12`, the outcome was inactive.

Consider `O=C1C(CCS(=O)c2ccccc2)C(=O)N(c2ccccc2)N1c1ccccc1` (stereo not drawn), for which the result was inactive.

For `Nc1ccc(S(=O)(=O)Nc2cnc3ccccc3n2)cc1`, the result was inactive.

`CCN(CC)CCOC(=O)C(Cc1cccc2ccccc12)CC1CCCO1` (stereo not drawn): the result was inactive.

In the case of `CCOC(=O)c1ccc(N)cc1`, the outcome was inactive.

The target in the next experiment is Cytochrome P450 2D6 (Homo sapiens) (UniProt P10635). The experiment in a line: qHTS Assay for Inhibitors and Substrates of Cytochrome P450 2D6 (AID 891). Further: potency means the concentration at half of the fitted maximal effect; nearly all actives have a fitted effect of over 60% in size. The settings on record: recombinant CYP2D6, luciferin-ME EGE luminescence. An outline of the steps:
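Luminescent read-out of luciferin formed by 5 nM human CYP2D6 demethylating 30 uM Luciferin-ME EGE (Km level) over 60 min at room temperature after NADPH regeneration addition. Data normalized to full inhibition by 1.43 uM quinidine.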
In the case of `CCc1cc(Cl)c(OC)c(C(=O)NC[C@@H]2CCCN2CC)c1O`, the Potency is 0.0501 µM (active).

Consider `Cc1c(-c2ccccc2)oc2c(C(=O)OCCN3CCCCC3)cccc2c1=O`, for which the Potency is 7.94 µM (active).

For `CCN(CC)CCNc1ccc(CO)c2sc3ccccc3c(=O)c12`, the Potency is 5.01 µM (active).

`CCCCc1cc2ccccc2c(OCCN(C)C)n1`: the Potency is 2 µM (active).
